According to the supplement of paper PMC8728848:
This is one part of a sample in which the strongest signals are shown more often than they occur.

Columns and labels:
Experiment in all cases: glycan array binding signal (z-score within array); higher = stronger binding
Settings in all cases: glycan notation: IUPAC condensed, linker removed
[1] = biological target: GlcNAc(b1-2)[GlcNAc(b1-4)]Man(a1-3)[GlcNAc(b1-4)][GlcNAc(b1-2)[GlcNAc(b1-6)]Man(a1-6)]Man(b1-4)GlcNAc(b1-4)[Fuc(a1-6)]GlcNAc
Procedure, shortened: (§1)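 The binding signal is a Z-score computed within each array and averaged over linkers. Arrays of the same protein sequence at different concentrations or buffers were also averaged together. Data originate from 3228 arrays in the Consortium for Functional Glycomics database, kept only where the protein sequence was available.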

[2] = biological target: GlcNAc(b1-2)[GlcNAc(b1-6)]Man(a1-6)[GlcNAc(b1-2)Man(a1-3)]Man(b1-4)GlcNAc(b1-4)GlcNAc
Procedure, shortened: as §1

[3] = biological target: GlcNAc(b1-3)Gal(b1-3)GalNAc
Procedure, shortened: as §1

[4] = biological target: GlcNAc(b1-3)Gal(b1-4)GlcNAc(b1-3)Gal(b1-4)GlcNAc(b1-3)Gal(b1-4)GlcNAc(b1-3)Gal(b1-4)GlcNAc(b1-2)Man(a1-3)[GlcNAc(b1-3)Gal(b1-4)GlcNAc(b1-3)Gal(b1-4)GlcNAc(b1-3)Gal(b1-4)GlcNAc(b1-3)Gal(b1-4)GlcNAc(b1-2)Man(a1-6)]Man(b1-4)GlcNAc(b1-4)[Fuc(a1-6)]GlcNAc
Procedure, shortened: as §1

[5] = biological target: GlcNAc(b1-3)Gal(b1-4)GlcNAc(b1-3)Gal(b1-4)GlcNAc(b1-3)Gal(b1-4)GlcNAc(b1-3)Gal(b1-4)GlcNAc(b1-2)[GlcNAc(b1-3)Gal(b1-4)GlcNAc(b1-3)Gal(b1-4)GlcNAc(b1-3)Gal(b1-4)GlcNAc(b1-3)Gal(b1-4)GlcNAc(b1-6)]Man(a1-6)[GlcNAc(b1-3)Gal(b1-4)GlcNAc(b1-3)Gal(b1-4)GlcNAc(b1-3)Gal(b1-4)GlcNAc(b1-3)Gal(b1-4)GlcNAc(b1-2)Man(a1-3)]Man(b1-4)GlcNAc(b1-4)[Fuc(a1-6)]GlcNAc
Procedure, shortened: as §1

[6] = biological target: GlcNAc(b1-3)Gal(b1-4)GlcNAc(b1-6)[GlcNAc(b1-3)]Gal(b1-4)GlcNAc
Procedure, shortened: as §1

GlcNAc(b1-3)Man = biological target: GlcNAc(b1-3)Man
Procedure, shortened: as §1

[7] = biological target: GlcNAc(b1-4)GlcNAc(b1-4)GlcNAc(b1-4)GlcNAc(b1-4)GlcNAc(b1-4)GlcNAc
Procedure, shortened: as §1

[8] = biological target: GlcNAc6S(b1-3)Gal(b1-4)GlcNAc
Procedure, shortened: as §1

Kdn(a2-6)Gal(b1-4)GlcNAc = biological target: Kdn(a2-6)Gal(b1-4)GlcNAc
Procedure, shortened: as §1

[9] = biological target: Man(a1-3)[Man(a1-6)]Man(a1-6)[Man(a1-3)]Man
Procedure, shortened: as §1

Man(b1-4)GlcNAc = biological target: Man(b1-4)GlcNAc
Procedure, shortened: as §1

[10] = biological target: Neu5Ac(a2-3)Gal(b1-3)GalNAc(b1-4)[Neu5Ac(a2-3)]Gal(b1-4)Glc
Procedure, shortened: as §1

[11] = biological target: Neu5Ac(a2-3)Gal(b1-3)GlcNAc(b1-2)Man(a1-3)[Neu5Ac(a2-3)Gal(b1-3)GlcNAc(b1-2)Man(a1-6)]Man(b1-4)GlcNAc(b1-4)GlcNAc
Procedure, shortened: as §1

[12] = biological target: Neu5Ac(a2-3)Gal(b1-4)GlcNAc(b1-2)[Neu5Ac(a2-3)Gal(b1-4)GlcNAc(b1-6)]Man(a1-6)[Neu5Ac(a2-3)Gal(b1-4)GlcNAc(b1-2)Man(a1-3)]Man(b1-4)GlcNAc(b1-4)GlcNAc
Procedure, shortened: as §1

[13] = biological target: Neu5Ac(a2-3)Gal(b1-4)GlcNAc(b1-3)Gal(b1-4)GlcNAc(b1-3)Gal(b1-4)GlcNAc
Procedure, shortened: as §1

[14] = biological target: Neu5Ac(a2-3)Gal(b1-4)GlcNAc(b1-3)Gal(b1-4)GlcNAc(b1-3)[Neu5Ac(a2-3)Gal(b1-4)GlcNAc(b1-3)Gal(b1-4)GlcNAc(b1-6)]GalNAc
Procedure, shortened: as §1

[15] = biological target: Neu5Ac(a2-3)Gal(b1-4)GlcNAc(b1-6)GalNAc
Procedure, shortened: as §1

[16] = biological target: Neu5Ac(a2-6)Gal(b1-4)GlcNAc(b1-2)Man(a1-3)[Neu5Ac(a2-6)Gal(b1-4)GlcNAc(b1-2)Man(a1-6)]Man(b1-4)GlcNAc(b1-4)GlcNAc
Procedure, shortened: as §1

[17] = biological target: Neu5Ac(a2-6)Gal(b1-4)GlcNAc(b1-2)[Neu5Ac(a2-6)Gal(b1-4)GlcNAc(b1-4)]Man(a1-3)[GlcNAc(b1-4)][Neu5Ac(a2-6)Gal(b1-4)GlcNAc(b1-2)[Neu5Ac(a2-6)Gal(b1-4)GlcNAc(b1-6)]Man(a1-6)]Man(b1-4)GlcNAc(b1-4)GlcNAc
Procedure, shortened: as §1

[18] = biological target: Neu5Ac(a2-6)Gal(b1-4)GlcNAc(b1-6)GalNAc
Procedure, shortened: as §1

[19] = biological target: Neu5Ac(a2-6)Gal(b1-4)GlcNAc(b1-6)[Gal(b1-3)GlcNAc(b1-3)]Gal(b1-4)Glc
Procedure, shortened: as §1

[20] = biological target: Neu5Ac(a2-6)GalNAc(b1-4)GlcNAc6S
Procedure, shortened: as §1

[21] = biological target: Neu5Ac(a2-8)Neu5Ac(a2-8)Neu5Ac
Procedure, shortened: as §1

[22] = biological target: Neu5Gc(a2-3)Gal(b1-3)[Fuc(a1-4)]GlcNAc
Procedure, shortened: as §1

[23] = biological target: Neu5Gc(b2-6)Gal(b1-4)GlcNAc
Procedure, shortened: as §1

B1: CvGal2 (Crassostrea virginica) (protein)
chain: MGSSHHHHHHSSGLVPRGSHMRIREAGKRKDTTKVYQIPDGLFPGQQVMLRGRVPWGSKSFSINFSATPRMGEGDILFHLNPRPSEGVCIRNALLNGSWGAEEKWQPYFPFDDGRSFSVKIEVTNDAFRTFVNGRPFVDFLHRTDFRAGKYLTLREGAEYYDVIFQSKPNIPLTTAIHNGMRIGKTIRIRGMCTAQDGFAINFNDNRNNIYFHFNARPAQRTVVRNSYFGSWGNEETAISKEFPFYPFLYFYASFVCMEDKFAVYVNDEHFIDFAHRGNPNNISVLQIKGSVNVLDTECLEPMGEDAMTEVDSGLENGDLFVLNGLMTERGKTFAVNFLNGFTENDDIALHFNPRKSTGEVVLNSRYGGAWQSEEKVALPGVFWSNRPLQVKVETKRNKFKIYVNGVDLAKYKIRGNVEDVHAVQVKGDVFLLETLLLKRLMKPVWERLTGGIRPGTWVTLQGTPKKNWQQFVVNFALDDTLDGDIAFHFNVRRGARQVVRNHRQSGAWGREETVTPFFAFDSEATFEIVFFVKEEKFLIYFNGKLFFEFVHRVPVERITHIYMDGDCNFYEPEVVI
B1 was tested, and the “glycan array binding signal (z-score)” value [1] was -0.32, the “glycan array binding signal (z-score)” value [2] was -0.338 and the “glycan array binding signal (z-score)” value [3] was -0.316. For the same binder, the “glycan array binding signal (z-score)” value [4] was -0.163, the “glycan array binding signal (z-score)” value [5] was 0.428 and the “glycan array binding signal (z-score)” value [6] was -0.345. For the same binder, the “glycan array binding signal (z-score)” value (GlcNAc(b1-3)Man) was -0.33, the “glycan array binding signal (z-score)” value [7] was -0.345 and the “glycan array binding signal (z-score)” value [8] was -0.328. The “glycan array binding signal (z-score)” value (Kdn(a2-6)Gal(b1-4)GlcNAc) was -0.329, the “glycan array binding signal (z-score)” value [9] was -0.325 and the “glycan array binding signal (z-score)” value (Man(b1-4)GlcNAc) was -0.333. The “glycan array binding signal (z-score)” value [10] was -0.328, the “glycan array binding signal (z-score)” value [11] was -0.338 and the “glycan array binding signal (z-score)” value [12] was -0.325. For the same binder, the “glycan array binding signal (z-score)” value [13] was -0.337, the “glycan array binding signal (z-score)” value [14] was -0.323 and the “glycan array binding signal (z-score)” value [15] was -0.339. For the same binder, the “glycan array binding signal (z-score)” value [16] was -0.305, the “glycan array binding signal (z-score)” value [17] was -0.336 and the “glycan array binding signal (z-score)” value [18] was -0.339. The “glycan array binding signal (z-score)” value [19] was -0.133, the “glycan array binding signal (z-score)” value [20] was -0.331 and the “glycan array binding signal (z-score)” value [21] was -0.335. For the same binder, the “glycan array binding signal (z-score)” value [22] was -0.338 and the “glycan array binding signal (z-score)” value [23] was -0.336.
